In PubChem BioAssay AID1259313 (Sanford-Burnham Center for Chemical Genomics, 2017):
In all, about 340,000 compounds went through this assay and about 8,500 (2.5%) were called active. This is one part of a sample in which actives are shown more often than they occur.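 The calls were made as follows: active = melting temperature shift of at least 10% of the positive control shift, at one fixed dose; inactive = the rest.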

These molecules were tested on Glutamate receptor ionotropic, NMDA 3A (GRIN3A) ligand-binding domain (assay: NR3A LBD thermal stabilization by compounds – biophysical, differential scanning fluorimetry, uHTS, primary screen (AID 1259313)). Settings: at 25 µM, active compounds read high, 0% = protein alone, 100% = glycine-bound protein.

Row | SMILES | Tm shift relative to glycine control
1 | NS(=O)(=O)c1ccc(NC(=S)NC(=O)c2cccc(Br)c2)cc1 | -9.81% (inactive)
2 | O=C(CCn1nnc2ccccc2c1=O)N[C@@H](Cc1c[nH]c2ccccc12)C(=O)O | -1.09% (inactive)
3 | O=C(Nc1ccnn1C1CCN(C/C=C/c2ccc(F)cc2)CC1)C1CCCC1 | -2.33% (inactive)
4 | Cc1sc(NC(=O)C2=COCCO2)c(C#N)c1C | -1.88% (inactive)
5 | COc1ccc(NC(=O)C(=O)NCC(=O)Nc2cccc(C(F)(F)F)c2)cc1 | 7.67% (inactive)
6 | O=C(CN1CCN(c2ccc(F)cc2)CC1)Nc1cccc(C(F)(F)F)c1 | -4.33% (inactive)
7 | COCC(=O)Nc1ccc(Br)cc1 | -2.19% (inactive)
8 | Cc1ccc2[nH]cc(CCCN3C(=O)c4ccccc4C3=O)c2c1 | -9.79% (inactive)
9 | CCOc1ccc(NC(=O)CC2C(=O)N(c3ccccc3)C(=O)N2CCOC)cc1 (stereo unspecified) | -0.16% (inactive)
10 | CC(C)CN1CCNC(=O)C1CC(=O)N(C)CC1CCOCC1 (stereo unspecified) | 0.85% (inactive)
11 | O=C(Cc1cccc2ccccc12)NNC(=O)Nc1ccc(Cl)cc1 | 29.1% (active)
12 | CCOc1cc2[nH]c(=S)n(Cc3ccc(C(=O)N4CCN(C)CC4)cc3)c(=O)c2cc1OCC | -2.77% (inactive)
13 | CCCn1c(=N)n(CC(=O)c2ccc(Cl)c(Cl)c2)c2ccccc21 | -6.05% (inactive)
14 | Cc1c(S(=O)(=O)NC(C)c2ccccc2)c(=O)n(C)c(=O)n1C (stereo unspecified) | -6.52% (inactive)
15 | Cc1cn(C)c(=O)n(C)c1=O | -0.48% (inactive)
16 | Cc1c(Cl)c([N+](=O)[O-])nn1CC(=O)NCCCN1CCOCC1 | -0.8% (inactive)
17 | COc1ccc(C(CNC(=O)c2cccc(S(=O)(=O)Nc3ccccc3Cl)c2)N2CCOCC2)cc1 (stereo unspecified) | 15.6% (active)
18 | COc1ccc(CCNC(=O)CCCCCNC(=O)N2CCn3c2nc2ccccc23)cc1OC | -1.29% (inactive)
19 | COc1ccc(S(=O)(=O)N2CCCCC2)cc1NC(=O)c1cc([N+](=O)[O-])ccc1N1CCOCC1 | -1.87% (inactive)
20 | O=C(N/N=C/c1cccc(OCc2ccccc2)c1)c1ccc(Br)o1 | -4.34% (inactive)
21 | Cc1c(CC(=O)NCCCCCC(=O)O)c(=O)oc2cc3occ(-c4ccccc4)c3cc12 | -0.98% (inactive)

Row | SMILES | Tm shift relative to glycine control
22 | COc1cccc2c1C(=O)c1c(O)c3c(c(O)c1C2=O)CC(O)(C(C)=NNC(=O)c1ccc(Cl)c(Cl)c1)CC3OC1CC(N)C(O)C(C)O1 (stereo unspecified) | -18.1% (inactive)
23 | Cc1ccc2cc(C)c(N3CCN(c4ccc(F)cc4)CC3)nc2c1 | 1.71% (inactive)
24 | CCn1c(Cc2cccs2)nnc1SCC(=O)c1ccc(C)cc1 | 11.2% (active)
25 | Oc1ccccc1C1=NN(c2ccccc2)C(c2ccccc2)C1 (stereo unspecified) | 11.9% (active)
26 | CN(C)CCCNC(=S)NCc1ccc(Cl)cc1 | 2.67% (inactive)
27 | O=C(Nc1ccc2ccccc2c1)Nc1ccc2snnc2c1 | 157% (active)
28 | Cc1cccc(Cn2c(N3CCN(c4ccccc4)CC3)nc3c2c(=O)n(C)c(=O)n3C)c1 | -1.11% (inactive)
29 | Cc1ccc(C(=O)/C=C/Nc2ccc(S(=O)(=O)Nc3onc(C)c3C)cc2)cc1 | -6.78% (inactive)
30 | Cc1[nH]n(C)c(=O)c1N=Nc1ccc(S(C)(=O)=O)cc1 | 1.71% (inactive)
31 | CCNS(=O)(=O)c1ccc(NC(=O)Nc2cccc(C(F)(F)F)c2)cc1 | 38.8% (active)
32 | OC(CNCC1CCCO1)Cn1c2ccc(Br)cc2c2cc(Br)ccc21 (stereo unspecified) | -15.9% (inactive)
33 | C/C(Cc1ccccc1)=N\NC(=O)CNC(=O)c1ccc2c(c1)OCCO2 | 12.5% (active)
34 | Cc1ccc(NC(=O)CN2CCC3(O)CCCCC3C2c2ccc3c(c2)OCO3)c(C)c1 (stereo unspecified) | 1.39% (inactive)
35 | COc1ccc(OC)c(S(=O)(=O)N2CCCC(C(=O)NCCc3ccccc3)C2)c1 (stereo unspecified) | 0.67% (inactive)
36 | O=C(O)c1cccnc1Sc1ncnc2sc3c(c12)CCC3 | -2.96% (inactive)
37 | CCOC(=O)CN(C)S(=O)(=O)c1ccc(-c2cc(C(=O)OC)sc2C(F)(F)F)cc1 | -0.21% (inactive)
38 | Cc1oc2c(F)c(F)c(F)c(F)c2c1S(=O)(=O)Nc1cccc(C(F)(F)F)c1 | 29.7% (active)
39 | COc1ccc(C(=O)NC(Cc2ccc(OC(=O)c3ccc(OC)cc3)cc2)C(=O)O)cc1 (stereo unspecified) | 1.26% (inactive)
40 | COc1cc(OC)c(S(=O)(=O)Nc2ccccc2C(=O)O)cc1S(=O)(=O)Nc1ccccc1C(=O)O | 5.12% (inactive)
41 | COc1ccccc1-c1nnc2n1N=C(c1ccc(OC(F)F)c(OCC3CC3)c1)CS2 | 20.6% (active)
42 | Cc1cc(C)c(OCC(=O)N(Cc2cccs2)C2CCS(=O)(=O)C2)c(C)c1 (stereo unspecified) | -2.05% (inactive)

Row | SMILES | Tm shift relative to glycine control
43 | CCOC(=O)c1cc(=O)c2ccc(OCc3ccccc3)cc2o1 | 2.08% (inactive)
44 | COc1ccc(Nc2ncnc3sc(C)cc23)cc1 | -17.1% (inactive)
45 | NC(=S)Nc1c(Cl)cccc1Cl | 2.25% (inactive)
46 | Cc1ccc(Nc2nnc(SCC(=O)c3cc4ccccc4o3)s2)cc1C | 11.5% (active)
47 | C/C(CC(=O)NC(C)c1ccccc1)=N\NC(N)=S (stereo unspecified) | -2.12% (inactive)
48 | CCOc1ccccc1Nc1nnc(SCC(=O)NCC2CCCO2)s1 (stereo unspecified) | 5.39% (inactive)
49 | Cc1cc2c(cc1C)NC1(C[C@H]3CCC(=O)N4CC[C@@H](C1)[C@@H]34)C(=NC(C)(C)CC(C)(C)C)N2 (stereo partly specified) | -6.03% (inactive)
50 | COc1ccc(NCc2nnc(SCc3ccccc3)n2-c2ccc(OC)cc2)cc1 | -0.87% (inactive)
51 | COc1ccc(C(=O)Nc2sc(C)c(C)c2CN2CCOCC2)cc1 | -2.24% (inactive)
52 | N#Cc1cccc(CSc2nnc(CCCO)n2-c2ccccc2)c1 | -2.26% (inactive)
53 | COCCNC(=S)N/N=C/c1c(C)[nH]c2ccccc12 | -4.38% (inactive)
54 | O=C(Nc1ccc(Cl)cn1)c1ccc2c(c1)OCCO2 | -0.17% (inactive)
55 | CCOC(=O)c1ccccc1NC(=O)CSc1nc2ccccc2c(=O)[nH]1 | -1.86% (inactive)
56 | COc1cc(/C=C2\Oc3ccc(C#Cc4ccc(O)cc4)cc3C2=O)cc(OC)c1 | 16.2% (active)
57 | O=C(NCCCN1CCOCC1)c1cn(-c2ccccc2)nc1-c1ccc(F)cc1 | -0.58% (inactive)
58 | COc1ccc(N(CC(=O)Nc2ccc(C)cc2C)S(=O)(=O)c2ccccc2[N+](=O)[O-])c(OC)c1 | -2.12% (inactive)
59 | COc1ccc(CNC(=O)c2nnn(CC(=O)Nc3cc(C)cc(C)c3)c2N)cc1 | 29.7% (active)
60 | Cc1nn(Cc2ccccc2)c2c1C(c1ccccc1)C(C#N)=C(N)O2 (stereo unspecified) | 2.39% (inactive)
61 | CCCCCc1nnc(NC(=O)c2ccc(=O)n(C)n2)s1 | -0.62% (inactive)
